sEH act: soluble epoxide hydrolase (human) activation; P34913; purified human sEH enzymatic activity, activator screen; activation, % at 2 µM; 91,000 compounds, 0.04% hits; in the data active means activation above about 37%
Target sequence (P34913 whole entry, looked up): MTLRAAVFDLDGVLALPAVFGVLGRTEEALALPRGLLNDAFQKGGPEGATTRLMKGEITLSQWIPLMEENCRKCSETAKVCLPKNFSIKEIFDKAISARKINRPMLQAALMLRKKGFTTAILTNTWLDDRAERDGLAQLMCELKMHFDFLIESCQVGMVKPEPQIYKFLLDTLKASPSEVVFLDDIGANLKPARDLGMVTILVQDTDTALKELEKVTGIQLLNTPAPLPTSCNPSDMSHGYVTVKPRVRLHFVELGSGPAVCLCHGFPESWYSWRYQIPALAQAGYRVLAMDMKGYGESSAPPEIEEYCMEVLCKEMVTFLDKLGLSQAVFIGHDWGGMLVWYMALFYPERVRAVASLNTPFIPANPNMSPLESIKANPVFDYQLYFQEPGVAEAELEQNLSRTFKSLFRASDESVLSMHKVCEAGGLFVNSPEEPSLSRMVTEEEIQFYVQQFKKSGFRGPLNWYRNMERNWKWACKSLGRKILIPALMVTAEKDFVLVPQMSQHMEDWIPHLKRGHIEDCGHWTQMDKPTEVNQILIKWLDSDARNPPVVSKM
CYP2C9 inhib: blocks human cytochrome P450 2C9. P11712. CYP2C9 Supersomes, luciferin-H conversion, luminescence. inhibition, % at 5 µM. 96,000 compounds, 20% hits;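 active means blocking of liver enzyme CYP2C9 beyond about 50% at 5 µM, limit read from the data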
CYP2C19 inh: inhibitors of human CYP2C19 | inhibition, % at 5 µM | CYP2C19 Supersomes, luciferin-H EGE luminescence, 30 min | 96,000 compounds, 21% hits | P33261;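 active means CYP2C19 inhibition above a set limit at 5 µM in the primary screen, cut at about 50% in these data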
CYP2C9 activ: CYP2C9 (human) activation; AID 1024; 96,000 compounds, 1.4% hits; P11712; activation factor at 5 µM; recombinant CYP2C9, luciferin-H conversion, luminescence; active compounds read high; factor 1 = untreated enzyme, 0 = blocked;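 active means activation factor of 2 or more for CYP2C9 at a 5 µM dose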
sEH inh: soluble epoxide hydrolase (human) inhibition. 91,000 compounds, 0.34% hits. recombinant human sEH enzymatic activity assay. inhibition, % at 2 µM. P34913; in the data active means inhibition above about 80%
CYP2C19 act: increases human CYP2C19 enzyme activity | 96,000 tested, under 10 active | P33261 | activation factor at 5 µM | recombinant CYP2C19, luciferin-H EGE luminescence; active compounds read high; 0 = fully inhibited enzyme, 1 = untreated enzyme | AID 1025;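 active means activation factor of at least 2 at 5 µM in the primary screen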
A number is an active result; - = inactive; . = not tested or not shown. Hits are enriched below; roughly 27% of the tested compounds scored in any of these assays.

SMILES | sEH act | CYP2C9 inhib | CYP2C19 inh | CYP2C9 activ | sEH inh | CYP2C19 act
Cc1ccccc1-c1noc(N)c1C#N | - | - | - | - | - | -
Cc1ccc(SCCNC(=O)CN(c2ccc3c(c2)OCO3)S(C)(=O)=O)cc1 | - | 92 | 92 | - | - | -
O=C(CN1CCN(c2ccc(F)cc2)CC1)N1N=CCC1c1ccccc1 (stereo not given) | - | - | 63 | - | - | -
CCOc1ccc(S(=O)(=O)N2CCN(c3ccc(OC)cc3)CC2)c2cccnc12 | - | - | - | - | - | -
COc1ccc(C(=O)NCc2ccc(C)cc2)cc1S(=O)(=O)N1CCCc2ccccc21 | - | 74 | 67 | - | - | -
COc1cc2c(cc1OC)C(c1cc3cc(OC)c(OC)cc3[nH]c1=O)N(C(=O)C1CC1)CC2 (stereo not given) | - | 61 | - | - | - | -
COc1ccc(CNC(=O)CCn2c(=O)oc3ccccc32)cc1 | - | - | - | - | - | -
CCCCN(Cc1ccco1)C(=O)Cn1ncc2c(=O)oc3ccc(C)cc3c21 | - | - | - | - | - | -
COc1ccc(OC)c(S(=O)(=O)N2CCN(C34CC5CC(CC(C5)C3)C4)CC2)c1 | - | - | - | - | - | -
Cc1cc(Nc2ncc(Cl)cc2Cl)n[nH]1 | - | - | 71 | - | - | -
Oc1ccccc1-c1n[nH]c(=S)n1Cc1ccco1 | - | - | - | - | - | -
Cc1ccccc1-n1c(SCC(=O)c2cc(C)n(C)c2C)nnc1-c1ccncc1 | - | 92 | 99 | - | - | -
CCOc1cc(/C=C2/C(=O)N(c3ccccc3)N=C2C)ccc1OC(=O)c1ccco1 | - | . | . | . | - | .
Nc1nc(CN2CCN(c3cccc(Cl)c3)CC2)nc(N2CCCc3ccccc32)n1 | - | - | - | - | - | -
COC(=O)N(C)c1ccccc1C(=O)N1CCOCC1 | - | . | . | . | - | .
CCCCn1c(-c2csc3c2CCC(C)C3)n[nH]c1=S (stereo not given) | - | - | - | - | - | -
COC(=O)c1nn(C23CC4CC(CC(C4)C2)C3)c2c1C(=O)N(c1ccc(Br)cc1)C2=O | - | - | - | - | - | -
COC(=O)c1cn(NC(=O)c2cccnc2)c(=O)c2ccccc12 | - | - | - | - | - | -
CCCSC1=C(C#N)C(c2ccc(OC)cc2)C2=C(CC(C)(C)CC2=O)N1 (stereo not given) | . | - | - | - | . | -
COc1cc(C2C(C(=O)OC(C)C)=C(C)Nc3[nH]c(=O)[nH]c(=O)c32)ccc1O (stereo not given) | - | - | 82 | - | - | -
COC(=O)c1c(NC(=O)c2ccco2)sc2c1C(C(=O)OC)CC2 (stereo not given) | - | 62 | - | - | - | -
Cc1c(C(=O)O)sc2nc3n(c(=O)c12)CCCCC3 | - | - | - | - | - | -
CN(Cc1ccccc1)Cc1nc2c(c(=O)n(C)c(=O)n2C)n1Cc1ccc(Cl)cc1 | . | 50 | - | - | . | -
O=C(Nc1ccc(-c2noc(COc3ccccc3Cl)n2)cc1)c1ccco1 | - | . | . | . | - | .
Cc1n[nH]c(C)c1CCc1nc2c3ccccc3nc(SCC(=O)Nc3ccccc3F)n2n1 | - | 95 | 64 | - | - | -
SMILES | sEH act | CYP2C9 inhib | CYP2C19 inh | CYP2C9 activ | sEH inh | CYP2C19 act
Cc1cccc(C)c1NC(=O)CSc1nnc(-c2ccoc2C)n1CCc1ccccc1 | - | 68.3 | 69.9 | - | - | -
CCOc1cc(C(=O)Nc2cccc3ncccc23)cc(OCC)c1OCC | - | - | - | - | - | -
CC(C)CCC(C)N=Cc1c(O)n(Cc2ccccc2)c(=O)c2ccccc12 (stereo not given) | - | 86 | - | - | - | -
Cc1nn(C)c(C)c1S(=O)(=O)N1CCCC(C(=O)N2CCN(c3ccc(Cl)cc3)CC2)C1 (stereo not given) | - | 91 | 84 | - | - | -
O=C1NC(=S)N/C1=C/c1cc([N+](=O)[O-])ccc1O | - | - | - | - | - | -
O=S(=O)(CCSc1nc2ccccc2s1)c1nc2ccccc2s1 | - | 74 | - | - | - | -
Cc1ccc(-n2nc(-c3cccs3)cc2C(=O)NCC2CCCO2)c(C)c1 (stereo not given) | - | 89.8 | 64.8 | - | - | -
CCOC(=O)c1c(NC(=O)CSc2nnc(C)s2)sc2c1CCCCC2 | - | 55 | - | - | - | -
C=CCN1CCN(c2ccncc2S(=O)(=O)N2CCOCC2)CC1 | - | - | - | - | - | -
COc1ccc(CN(Cc2cc3ccc(C)cc3[nH]c2=O)Cc2nnnn2C2CCCC2)cc1 | . | 93 | 93 | - | . | -
O=C(c1cccc(F)c1)N1CCN(Cc2c[nH]c3ccccc23)CC1 | . | - | - | - | . | -
Fc1cccc(C[n+]2csc3ccccc32)c1 | - | 62 | - | - | - | -
C=C(C)c1ccc(C(C)(C)NC(=O)NCc2ccco2)cc1 | - | 81 | 90 | - | - | -
CCC1(CC)C(=O)N(C)C(=O)NC1=Nc1ccc(OC)cc1 | - | - | - | - | - | -
CC(C)(C)C(=O)CNS(=O)(=O)c1ccc(S(=O)(=O)NC2CCCC2)cc1 | - | - | 89 | - | - | -
CCc1ccc(N2C(=O)c3ccc4c5c(ccc(c35)C2=O)CC4)cc1 | - | - | - | - | - | -
O=c1[nH]cnc2c([N+](=O)[O-])cccc12 | - | - | - | - | - | -
Cn1cc(CC(=O)N2CCN(c3ccccc3F)CC2)c2ccccc21 | - | - | 100 | - | - | -
Cc1cccc(N2CCCC2=Nc2ccc(Br)cc2C#N)c1 | - | - | - | - | - | -
O=C(CSc1nc(-c2ccccc2)cc(=O)[nH]1)N1CCc2ccccc21 | - | 69 | - | - | - | -
CCOC(=O)c1cn(CC(=O)Nc2cccc(Cl)c2C)nn1 | - | - | - | - | - | -
COc1ccccc1N/C(N)=N/c1nc(CSc2ccc(C)cc2)cc(=O)[nH]1 | - | 61 | 61 | - | - | -
O=C1CC(c2ccc(S(=O)(=O)NCc3ccncc3)cc2)CN1 (stereo not given) | - | 54 | 85 | - | - | -
CCOC(=O)C1=C2SCC(=O)N2C(N)=C(C#N)C1 | - | - | - | - | - | -
COc1ccc(S(=O)(=O)N2CCC(C(=O)Nc3cccc(C(C)=O)c3)CC2)cc1C | - | - | 97 | - | - | -
N#CC1=C(N)Oc2c(oc(CO)cc2=O)C1c1cccs1 (stereo not given) | - | - | - | - | - | -
Cc1nc2ccc(NC(=O)c3cccs3)cc2c(=O)n1Cc1ccc(Cl)cc1 | - | 68 | 79 | - | - | -
CCCS(=O)(=O)N1CCCC(C(=O)NC2CCCC(C)C2C)C1 (stereo not given) | - | - | 56 | - | - | -
CN(C)c1ccc(/C=C(/NC(=O)c2ccccc2)C(=O)N/N=C/c2ccc([N+](=O)[O-])c(O)c2)cc1 | - | - | - | - | - | -
Cc1ccc(S(=O)(=O)NC(=O)N2CCC(C)CC2)cc1 | - | - | - | - | - | -
